Assay outcomes: PubChem BioAssay, National Center for Advancing Translational Sciences (NCATS)
HT1080NT lethal: qHTS for induction of synthetic lethality in tumor cells producing 2HG: qHTS for the HT-1080-NT fibrosarcoma cell line | HT-1080-NT fibrosarcoma viability, CellTiter-Glo ATP luminescence, 48 h | 360,000 tested, 1.6% active | Potency, µM (doses to about 46.1 µM), hits mostly cytotoxic;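 also: NT is the 2HG producing partner of a matched IDH1 knockdown line; nearly all actives have a fitted effect of over 55% in size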
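A 48-hour cytotoxicity screen used HT-1080-NT cells plated 2 hours before compound delivery. ATP-based CellTiter-Glo luminescence measured viability, normalized to DMSO and no-cell controls.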
DT40 TDP1 no CPT: qHTS for Inhibitors of human tyrosyl-DNA phosphodiesterase 1 (TDP1): qHTS in cells in absence of CPT; Potency, µM (series often up to 46.2 µM), actives largely listed as inhibitors; 420,000 tested, 15% active; DT40 Tdp1-/- hTDP1 cells, no CPT, ATP luminescence, 48 h; AID 686978, 2013; also: nearly all actives have a fitted effect of over 55% in size
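Luminescent ATP content (CellTiter-Glo) served as the growth readout. Knockout chicken DT40 cells expressing human TDP1 were exposed to compounds without camptothecin for a minimum 48 hr at 37 °C.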
HT1080 IDH1KD tx: qHTS for induction of synthetic lethality in tumor cells producing 2HG: qHTS for the HT-1080-IDH1KD cell line. HT-1080 IDH1 knockdown viability, ATP luminescence, 48 h. Potency, µM (titrated, usually from 46.1 µM), most hits filed as cytotoxic. 360,000 tested, 2% active. AID 686971, 2013
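Using the IDH1-knockdown HT-1080 line run in the same batch and compound series as the NT line, viability after 48 h at 37 °C was determined by CellTiter-Glo luminescence and expressed as % activity.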
DT40 TDP1 CPT: qHTS for Inhibitors of human tyrosyl-DNA phosphodiesterase 1 (TDP1): qHTS in cells in presence of CPT; chicken DT40 Tdp1-/-;hTDP1 cells + 20 nM CPT, ATP luminescence, 48 h; Potency, µM (highest dose often 46.2 µM), hits mostly inhibitors; 420,000 tested, 12% active; also: nearly all actives have a fitted effect of over 55% in size
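Chicken DT40 Tdp1-/- cells complemented with human TDP1, 400 cells/well, exposed to compounds plus 20 nM camptothecin for at least 48 h at 37 C; viability read as ATP content by CellTiter-Glo luminescence.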
12-LOX inh: Primary qHTS assay for inhibitors of human arachidonate 12S-lipoxygenase (ALOX12): Round 2 | purified 12hLO, xylenol orange hydroperoxide absorbance | 580,000 tested, 1.1% active | AID 1671190, 2021 | Potency, µM (series often up to 108 µM), actives largely listed as inhibitors
Target sequence (P18054 whole entry, looked up): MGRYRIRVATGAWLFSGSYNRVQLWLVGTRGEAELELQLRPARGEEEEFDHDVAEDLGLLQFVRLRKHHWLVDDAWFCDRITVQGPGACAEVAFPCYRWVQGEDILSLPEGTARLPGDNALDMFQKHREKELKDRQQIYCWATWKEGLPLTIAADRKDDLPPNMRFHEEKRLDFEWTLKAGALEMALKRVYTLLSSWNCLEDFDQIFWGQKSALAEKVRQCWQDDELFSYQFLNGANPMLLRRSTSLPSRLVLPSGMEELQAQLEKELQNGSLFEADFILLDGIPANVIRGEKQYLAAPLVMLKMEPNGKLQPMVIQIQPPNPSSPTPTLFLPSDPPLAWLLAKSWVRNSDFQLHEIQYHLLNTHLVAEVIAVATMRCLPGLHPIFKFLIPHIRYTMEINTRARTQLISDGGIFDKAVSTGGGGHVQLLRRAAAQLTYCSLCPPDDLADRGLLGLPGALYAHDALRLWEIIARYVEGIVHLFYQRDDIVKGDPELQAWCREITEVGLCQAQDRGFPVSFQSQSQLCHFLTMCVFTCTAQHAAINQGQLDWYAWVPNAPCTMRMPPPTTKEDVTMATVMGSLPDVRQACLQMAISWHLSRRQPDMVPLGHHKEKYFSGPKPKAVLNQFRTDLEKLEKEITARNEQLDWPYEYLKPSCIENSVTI
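Purified human 12hLO at 150 nM in 25 mM Hepes, 0.01% Triton X-100, pH 7.0, preincubated 15 min at room temperature with compound. Reaction started with 40 uM arachidonic acid, 30 min at room temperature. Hydroperoxide measured by Fe-xylenol orange, 573/405 nm absorbance ratio.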
IL-1B inflam inh: qHTS for Inhibitors of Inflammasome Signaling: IL-1-beta AlphaLISA Primary Screen. THP-1 LPS/ATP IL-1B secretion, AlphaLISA, 16 h; active compounds read low. activity change, % at 57.5 µM. 360,000 tested, 4.7% active. AID 743279, 2014; in the data active = activity change below about -50%; inconclusive = mostly about -30% to -49%
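Secreted IL-1B measured by AlphaLISA bead assay after 16 h compound exposure of THP-1 cells; compounds (final up to 57.5 uM) added 1 h before LPS (250 ng/mL) and ATP (1.25 mM) stimulation; lower signal means less secretion.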
Numbers stand for hits; - = inactive; ? = inconclusive; . = no result shown; [ ] = another dose, or the depositor's remark. The entries come from a sample that favours hits as a whole. Unless noted, calls follow the shape of the dose curve; as a rule, active = well fitted curve in the direction sought with a large enough effect; inconclusive = small, poorly fitted or top-dose-only effect, or another doubt; inactive = no such curve, though single readings can be large; an effect the other way counts as inactive or inconclusive.

SMILES	HT1080NT lethal	DT40 TDP1 no CPT	HT1080 IDH1KD tx	DT40 TDP1 CPT	12-LOX inh	IL-1B inflam inh
Cc1cnn(CCC(=O)N2CC(F)(F)C[C@H]2c2nc(C)no2)c1	.	.	.	.	-	.
O=C(Nc1ccc(Br)cn1)c1cccc2ccccc12	2.9µM	2.1µM	5.8µM	2.1µM	-	-
CCOc1ccc(NC(=O)c2nn(C)c(=O)c3ccccc23)cc1OCC	.	.	.	.	-	.
CC(=O)NC(C)(CC(=O)c1ccccc1)c1ccccc1 (stereo not given)	-	-	-	-	-	-
CCN1CCCC1CNC(=O)c1cc2c(-c3ccc(Cl)cc3)nn(C)c2s1 (stereo not given)	25.9µM	18.4µM	20.6µM	18.4µM	.	-84.8
CC(C)(C)c1ccc(C(=O)N2CCC(C(=O)NC3CC3)CC2)cc1	-	-	-	-	-	-
Cc1ccc(C(=O)Nc2ccccn2)cc1S(=O)(=O)N1CCOCC1	-	-	-	-	-	-
O=S(=O)(c1ccccc1)[C@@]1(c2ccccc2)C[C@@H]2ON=C(c3cccc(-c4ccccc4)c3)[C@@H]2C1	-	13µM	-	?	-	-
CCOc1ccc2nc(NC(=O)c3cccc(-c4cc5ccccc5oc4=O)c3)sc2c1	13µM	23µM	16µM	?	?	-
COc1cccc(-c2nc(SCc3cc(=O)c4ccc(C)c(C)c4[nH]3)n[nH]2)c1	.	8.2µM	.	?	-	.
CC(C)(C)c1ccc(/C=C(\c2nc3ccccc3[nH]2)S(=O)(=O)c2ccccc2)cc1	6.51µM	?	6.51µM	23.1µM	.	-95.5
CCc1cccc(C)c1NC(=O)C(CC)Sc1nncn2c1cc1occc12 (stereo not given)	.	20.6µM	.	20.6µM	-	.
CC(/C=C/c1ccccc1)=N/NC(=O)c1cccc(Br)c1	-	23µM	?	?	-	-
Cc1ccc(N)c(OCc2ccccc2)c1	.	.	.	.	-	.
NC(=O)c1csc(CCNC(=O)c2ccccc2)n1	-	-	-	-	-	-
COc1ccc(-c2nc3scc(CCNS(=O)(=O)c4ccc(F)cc4C)n3n2)cc1	.	16µM	.	16µM	-	.
COc1cc(/C=C(\C#N)C(=O)N2CCCCC2)ccc1O	-	-	-	-	-	-
COc1ccccc1C1=CC(=O)C[C@H](c2ccc(Cl)cc2)C1	?	?	?	15µM	-	-54
O=C(C(=Cc1ccc(F)cc1)C(=O)c1ccccc1)c1ccccc1	?	16µM	?	?	-	-112
CCC(=O)N1c2ccc(S(=O)(=O)CCC(=O)NC3CCCC3)cc2CC1C (stereo not given)	-	-	-	-	-	-
COc1cc(Cl)ccc1OCc1cc(C(=O)N2C[C@H]3CC[C@H]2C3)no1	-	-	-	?	-	-
Cc1ccc(C)c(NC(=O)N2CCN(c3nnc(C)c4c(C)n(-c5ccccc5)nc34)CC2)c1	.	-	.	-	-	.
O=C(c1ccccc1)N1CCN(C(=O)c2nn3c(C(F)(F)F)cc(-c4ccco4)nc3c2Br)CC1	-	?	-	?	?	-65
Cc1ccnc2nc(C(=O)OCC(=O)c3c[nH]c4ccccc34)nn12	-	-	-	-	-	-
O=C1OCc2ccc([N+](=O)[O-])cc21	-	-	-	-	-	-
SMILES	HT1080NT lethal	DT40 TDP1 no CPT	HT1080 IDH1KD tx	DT40 TDP1 CPT	12-LOX inh	IL-1B inflam inh
COc1cc(CNCCc2ccc(Cl)cc2)ccc1OCC(O)CN1CCOCC1 (stereo not given)	.	.	.	.	-	.
CN(Cc1ccccc1)c1ncnc(N)c1[N+](=O)[O-]	-	?	-	-	-	-
O=C(NC(=S)NNC(=O)c1ccco1)c1ccccc1	-	16µM	?	?	?	-
O=C(Cc1nc(-c2c[nH]c(C(=O)N3CCCC3)c2)cs1)NCc1ccccc1	.	.	.	.	-	.
C=CCNC(=S)N1CCN(c2cc3c(cc2F)c(=O)c(C(=O)O)cn3CC)CC1	-	?	-	?	-	?
Cc1ccc(S(=O)(=O)/C=C/c2ccccc2)cc1	-	-	-	-	-	-75.5
Cc1ccc(NC(=O)Cc2nn(C)c(=O)c3ccccc23)cc1F	?	2.6µM	?	2.3µM	-	-
Cc1cc(C(=O)COC(=O)Cc2n[nH]c(=O)c3ccccc23)c(C)n1-c1ccc2c(c1)OCO2	-	21µM	-	18µM	-	-
COc1ccc(CCCNC(=O)C2CCC(=O)N(CCc3cccc(F)c3)C2)cc1 (stereo not given)	-	?	-	23µM	-	-
CCOc1ccc(NC(=O)CSc2nc3ccccc3nc2N2CCCC2)cc1	-	16µM	-	?	-	-
CCCC(=O)N1CCC2(CC1)NCCc1c2[nH]c2ccccc12	.	.	.	.	-	.
COc1cccc(S(=O)(=O)Nc2ccc3c(c2)[C@@H]2C[C@@H](CC(=O)NCc4ccc(Cl)cc4)O[C@@H](CO)[C@@H]2O3)c1	8.2µM	16µM	6.5µM	18µM	-	-
CCOc1cc(Br)c2cc(C(=O)O)[nH]c2c1OC	.	.	.	.	-	.
O=C(Nc1ccc(Br)cn1)c1ccc2ccccc2c1	-	15µM	-	?	?	-
Cc1nc(NC(=O)CSc2nnc(-c3ccc4c(c3)OCO4)o2)c(Cl)cc1Cl	-	?	-	-	-	-
Cc1ccc(-n2nnc(C(=O)OCc3ccccc3C)c2C)cc1	.	.	.	.	-	.
CCO[C@H]1OC(C(=O)N2CCN(C)CC2)=C[C@@H](c2ccc(C(F)(F)F)cc2)[C@@H]1CCCO	-	-	-	-	-	-
Cc1cccc(C)c1NC(=O)C(c1ccccc1F)n1c(=O)c(-c2ccco2)nc2ccccc21 (stereo not given)	-	21µM	-	?	?	-
